Screens from PubChem BioAssay.
Only some compounds are listed: those with a hit (about 4% of all), similar ones and a draw of the others.
RecA splice inh – Mtb RecA intein splicing inhibition; cell-free RecA intein splicing, fluorescence; inhibition, % (concentration not given with the values); hit rate 0.75% among 290,000; in the data active means inhibition above about 30%
Target sequence (P9WHJ3 whole entry, looked up, canonical isoform): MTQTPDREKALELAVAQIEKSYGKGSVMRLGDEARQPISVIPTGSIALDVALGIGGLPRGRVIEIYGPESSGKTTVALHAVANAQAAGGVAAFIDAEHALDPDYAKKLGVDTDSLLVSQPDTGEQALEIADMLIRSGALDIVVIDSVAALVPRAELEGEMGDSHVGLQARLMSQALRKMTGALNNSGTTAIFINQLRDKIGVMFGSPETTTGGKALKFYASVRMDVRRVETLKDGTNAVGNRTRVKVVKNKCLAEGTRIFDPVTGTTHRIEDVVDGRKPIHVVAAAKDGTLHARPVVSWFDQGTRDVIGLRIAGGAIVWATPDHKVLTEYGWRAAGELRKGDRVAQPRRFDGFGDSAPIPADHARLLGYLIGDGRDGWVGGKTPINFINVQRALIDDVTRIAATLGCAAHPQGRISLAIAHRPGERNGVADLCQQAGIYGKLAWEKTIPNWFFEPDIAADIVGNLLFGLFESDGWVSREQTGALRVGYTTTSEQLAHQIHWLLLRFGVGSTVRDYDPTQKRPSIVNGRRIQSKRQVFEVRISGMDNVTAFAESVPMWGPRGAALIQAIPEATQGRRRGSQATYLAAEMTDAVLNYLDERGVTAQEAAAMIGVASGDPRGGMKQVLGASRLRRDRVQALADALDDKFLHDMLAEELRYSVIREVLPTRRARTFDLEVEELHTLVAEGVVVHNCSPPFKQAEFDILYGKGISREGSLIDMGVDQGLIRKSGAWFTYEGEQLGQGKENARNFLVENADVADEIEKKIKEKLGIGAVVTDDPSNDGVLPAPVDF
GDH-TPI counter-1 – GDH-TPI coupled enzyme inhibition counter-screen. GDH-TPI coupled enzyme counterscreen, NADH absorbance. inhibition, % at 4.8 µM. hit rate 1.2% among 360,000; in the data active means inhibition above about 30%
Mtb bLac sens – beta-lactam sensitization of Mtb H37Rv; AID 434955; M. tuberculosis H37Rv growth with meropenem, percent inhibition; inhibition, % at 25 µM; hit rate 0.27% among 330,000; call rule not given here;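 further: growth measured after seven days incubation then overnight dye step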
UGM FP inh – inhibitors of M. tuberculosis UDP-galactopyranose mutase. hit rate 0.06% among 320,000. inhibition, % at 10 µM. AID 504406. purified UGM, fluorescence polarization probe displacement. P9WIQ1; in the data active means inhibition above about 10%, passing the limit was not always enough
Rv3671c inh – inhibitors of M. tuberculosis serine protease Rv3671c; hit rate 0.048% among 320,000; P9WHR9; AID 2606; inhibition, % at 5.96 µM; in the data active means inhibition above about 38%;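 further: extracellular domain of Rv3671c used as enzyme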
FBA Mtb inh – Mtb fructose-bisphosphate aldolase inhibition. P9WQA3. purified M. tuberculosis FBA, fluorescence read-out. inhibition, % at 1 µM. hit rate 2.3% among 360,000
Mtb FBA confirm – confirmation of M. tuberculosis fructose-bisphosphate aldolase inhibitors; shares compounds with FBA Mtb inh; AID 651616; hit rate 78% among 5,600; inhibition, % at 1 µM; purified M. tuberculosis FBA, fluorescence read-out
GDH-TPI counter-2 – GDH-TPI inhibition counter-screen for FBA inhibitors. shares compounds with FBA Mtb inh. GDH-TPI coupled enzyme counterscreen, fluorescence. inhibition, % at 1 µM. hit rate 81% among 5,600. AID 652141; in the data active means inhibition above about 10%
A number is an active result; . = inactive; ? = inconclusive; / = no result given; + = active, no number. Unless noted, no stated cut-off is given here; in the data, active means inhibition above about 27%; inactive means the rest.

SMILES	RecA splice inh	GDH-TPI counter-1	Mtb bLac sens	UGM FP inh	Rv3671c inh	FBA Mtb inh	Mtb FBA confirm	GDH-TPI counter-2
COCCN(C(=O)COC(=O)c1ccc(Br)o1)c1c(N)n(Cc2ccccc2)c(=O)[nH]c1=O	/	.	/	/	/	.	/	/
NC(=O)c1ccsc1NC(=O)COC(=O)c1ccccc1NCc1ccco1	.	.	.	.	.	59	50	32
CCCCOC(=O)C1C2CCC(O2)C1C(=O)OCC (configuration not stated)	/	.	/	/	/	.	/	/
CCCc1cc(=O)[nH]c(SCC(=O)Nc2sc3c(c2C#N)CCC(C)C3)n1 (configuration not stated)	.	.	.	.	.	37	99	73
CCCc1nc(N2CCOCC2)c(C#N)c2c1CCCC2	.	.	.	.	.	30.3	168.5	140.9
COc1ccc2c(c1)oc(=O)c1ccccc12	.	.	.	.	.	87.6	40.8	31.0
O=C(c1ccccc1NS(=O)(=O)c1ccc(F)cc1F)N1CCCCC1	/	.	.	.	.	.	/	/
Cc1ccc(-n2c(O)c(C=Nc3cc(C)on3)c3ccccc3c2=O)c(C)c1	.	.	.	.	.	47	+	+
COc1ccc(OC)c(/C=N/NC(=O)CCc2ccc(O)c(O)c2)c1	.	.	.	.	.	43	127	99
NS(=O)(=O)c1ccc(CCNC(=O)c2coc3ccccc3c2=O)cc1	.	.	.	.	.	28	155	99
Cc1c(OCC(=O)NC(Cc2ccc(Cl)cc2)C(=O)O)ccc2c1oc(=O)c1ccccc12 (configuration not stated)	.	.	.	.	.	.	/	/
CN(C)c1ccc(-c2ccnc3c2CC(C)(C(=O)NCC2CCOCC2)O3)cc1 (configuration not stated)	/	.	/	/	/	48	114	98
CC(C)CCNC(=O)COc1ccc2c(c1)C(=O)CC(C)(C)O2	.	.	.	.	.	50	+	+
Cc1c(C)c2ccc(OCC(=O)N3C[C@H]4C[C@@H](C3)c3cccc(=O)n3C4)c(C)c2oc1=O	/	.	.	.	.	33.7	68.0	39.9
O=C(Cc1cccc(F)c1F)NC1CCCN(Cc2ccc(Cl)cc2)C1 (configuration not stated)	.	.	.	.	.	.	/	/
CC(=O)C1=CCC(c2ccccc2)N(S(=O)(=O)c2ccccc2C)C1 (configuration not stated)	/	/	/	/	/	.	/	/
Cc1cc(=O)n2[nH]cc(-c3ccccc3)c2n1	.	.	.	.	/	34	73	60
c1ccc(-c2cn3c(n2)SCC3)cc1	.	.	.	.	.	.	/	/
O=C(O)Cn1nc(-c2ccccc2)ccc1=O	.	.	.	.	.	.	/	/
COc1ccc(S(=O)(=O)N2CCCCCC2)cc1C(=O)Nc1ccc(C(=O)N(C)C)cc1	/	.	/	/	/	.	/	/
CCC1(c2ccccc2)NC(=O)N(CC(=O)N(C)Cc2c(F)cccc2Cl)C1=O (configuration not stated)	.	.	.	.	.	.	/	/
COc1ccc(-c2ccc(-c3noc(C4CCCCC4)n3)c(OC)n2)cc1	.	.	.	.	.	28	+	+
O=C(O)c1ccc(Nc2nc3ccccc3nc2NS(=O)(=O)c2ccc(F)cc2)cc1	.	33	.	.	.	46	+	156
Cc1ccc(C2Nc3ccccc3-c3nc4ccccc4n32)o1 (configuration not stated)	.	.	.	.	.	82	119	95
COc1ccc(NC(=O)CSc2ncccn2)cc1S(=O)(=O)N1CCCCC1	/	.	.	.	.	.	/	/
SMILES	RecA splice inh	GDH-TPI counter-1	Mtb bLac sens	UGM FP inh	Rv3671c inh	FBA Mtb inh	Mtb FBA confirm	GDH-TPI counter-2
O=C1c2ccccc2NC(c2cccnc2)N1c1ccccc1F (configuration not stated)	.	.	.	.	.	71	.	.
Cc1nc(C(=O)O)cc2c1[nH]c1ccccc12	.	.	.	.	.	85	+	+
COc1cc(OC)cc(-c2c(C#Cc3ccsc3)c3cc(-c4ccc(C(N)=O)cc4)ccc3n2C)c1	/	.	.	.	.	32.1	35.7	16.3
Nc1ncccc1C(=O)OCC(=O)NC1CCCCCC1	/	.	.	.	.	32.8	55.7	42.7
CCOc1ccc(C(C(=O)NCC2CCCO2)N(C(=O)c2snc(C(N)=O)c2N)c2cccc(F)c2)cc1 (configuration not stated)	.	.	.	.	.	34.2	91.0	72.0
COc1ccc(NC(=O)C2(C)Cc3c(-c4ccc(C(N)=O)cc4)ccnc3O2)cc1OC (configuration not stated)	/	.	/	/	/	.	/	/
O=C(O)c1ccc(-n2ccnc2)c([N+](=O)[O-])c1	.	.	.	.	.	.	/	/
N#CCN(N=Nc1ccccc1)c1ccccc1	.	.	.	.	.	.	/	/
Cc1ccc(N=C2C(=O)Nc3ccccc32)cc1C	.	.	.	.	.	.	/	/
COc1ccc(NC(=O)c2sc3nc(C)nc(N4CCOCC4)c3c2C)c(OC)c1	.	.	.	.	.	.	/	/
Cc1ccc(C2=NN(CCC(=O)NC3CCCC3)C(=O)CC2)cc1	.	.	.	.	.	.	/	/
CC(C)(c1ccc(O)cc1)c1ccc(O)c(C(=O)O)c1	/	.	/	/	/	61	60	52
CC1CCN(CC(CS(=O)(=O)c2ccc([N+](=O)[O-])cc2)N2CCC(C)CC2)CC1 (configuration not stated)	.	.	/	.	.	55.0	74.1	59.6
C=CCN(c1ccccc1)S(=O)(=O)c1cccc(C(=O)O)c1	.	.	.	.	.	54	199	189
Cc1cccc(CN2C(=O)/C(=C\c3ccc(C(=O)NCCCN4CCN(C)CC4)cc3)Oc3ccccc32)c1	.	.	.	.	.	81	.	.
CC(=O)NC(c1cccs1)c1cc(Cl)c2ccccc2c1O (configuration not stated)	/	.	.	.	.	35.9	83.8	58.3
Fc1ccc(-c2cc3nc(-c4ccccc4)cc(N4CCN(CCN5CCOCC5)CC4)n3n2)cc1	.	.	/	/	/	49	90	72
COc1ccccc1C(=O)NCCC(=O)NCCOc1ccc(C)cc1	/	.	/	/	/	.	/	/
CN(C)CCSc1nc2cc(S(=O)(=O)N3CCCCC3)ccc2o1	/	.	.	.	.	.	/	/
O=C1NC(c2cccc3ccccc23)Nc2ccccc21 (configuration not stated)	/	.	/	/	/	29	37	32
CCn1c(-c2sc(-c3ccccc3)nc2C)n[nH]c1=S	.	.	.	.	.	.	/	/
Cc1ccc(S(=O)(=O)N(C)C)cc1NC(=O)COC(=O)CN1C(=O)c2ccccc2C1=O	/	.	.	.	.	.	/	/
O=C(O)c1cc(O)ccc1O	/	.	/	/	/	87	.	.
COCCN(CC(=O)Nc1cccc(C)c1C)C(=O)C1(c2ccc(Cl)cc2)CCC1	/	.	.	.	.	.	/	/
CCOC(=O)NN1C(=O)c2ccccc2NC1c1ccc(OC)cc1OC (configuration not stated)	.	.	.	.	.	41.6	179.9	143.7
Cc1ccc(C(=O)Nc2ccc(N3CCN(C(=O)c4cccs4)CC3)cc2)c(Cl)c1	.	.	.	.	.	.	/	/
CN(Cc1cccnc1)C(=O)c1cc(COc2ccc3c(c2)CCCC3)on1	.	.	?	.	.	.	/	/
